# According to PubChem BioAssay AID504909 (Southern Research Specialized Biocontainment Screening …, 2011):
# Potency and affinity values are given separately. Unmarked numbers belong to inactive results. No rule for the calls is given here.
# Test: Vero cell cytotoxicity, dose response, cytotoxicity control for M. tuberculosis growth inhibitor project, Vero cells, purified and synthesized compounds, set 5 (AID 504909)
# Conditions: series mostly up to 100 µM; viability: at the top concentration
row,Compound,viability [%]
1,CCC(Sc1nc2ccccc2c(=O)[nH]1)C(=O)Nc1cccc(OC)c1 (configuration not stated),91.9
2,O=C(CSc1ccccn1)NC1CCCCC1,91
3,Cc1nc(SCC(=O)NC2CCCC2)[nH]c(=O)c1C,91.4
4,O=C(CSc1nc2ccccc2c(=O)[nH]1)NC1CCCCC1,96.5
5,CC[C@@H](CO)NCCN[C@@H](CC)CO,108
6,O=c1[nH]c(=S)[nH]c2ccccc12,81.5
7,CCOC(=O)CSc1nc(C)c(C)c(=O)[nH]1,98.6
8,CCC(Sc1nc2c(c(=O)[nH]1)CCC2)C(=O)Nc1cccc(OC)c1 (configuration not stated),90.8
9,CC(C)CCNC(=O)CSc1nc2c(c(=O)[nH]1)CCC2,88.5
10,Cc1nc(SCC(=O)NC2CCCCC2)[nH]c(=O)c1C,91.7
11,Cc1[nH]c(=S)[nH]c(=O)c1C,98.1
12,CN(C)C(=O)CSc1nc2ccccc2c(=O)[nH]1,88.3
13,Cc1cc(=O)[nH]c(SCC(=O)NC2CCCCC2)n1,100
14,COc1c(N2CCNC(C)C2)c(F)cc2c(=O)c(C(=O)O)cn(C3CC3)c12 (configuration not stated),108
15,O=C(CSc1nc2ccccc2c(=O)[nH]1)NC1CCCC1,95.4
16,COC(=O)c1ccc(CNc2c(N3CCCC3)c(=O)c2=O)cc1,102
17,COc1ccc(NC(=O)CSc2nc3ccccc3c(=O)[nH]2)cc1,89.5
18,NC[C@H]1O[C@H](O[C@H]2[C@H](O)[C@@H](O[C@H]3O[C@H](CO)[C@@H](O)[C@H](N)[C@H]3O)[C@H](N)C[C@@H]2N)[C@H](O)[C@@H](O)[C@@H]1O,110
19,O=C(CSc1nc2c(c(=O)[nH]1)CCCC2)NC1CCCCC1,82.8
20,CCCc1cc(C(N)=S)ccn1,89.3
21,Cc1nc(SCC(=O)N(C)c2ccccc2)[nH]c(=O)c1C,95.4
22,CC1CCN(C(=O)CSc2nc3ccccc3c(=O)[nH]2)CC1,92.3
23,Nc1c(C(=O)NC2CCCCC2)nsc1C(=O)OCC(=O)NC1CCCCC1,102
24,Cc1c[nH]c(=S)[nH]c1=O,103
25,CN[C@@H]1[C@H](O[C@H]2[C@H](O[C@H]3[C@H](O)[C@@H](O)[C@H](N=C(N)N)[C@@H](O)[C@@H]3N=C(N)N)O[C@@H](C)[C@]2(O)C=O)O[C@@H](CO)[C@H](O)[C@H]1O,106
26,Cc1nc(SCC(N)=O)[nH]c(=O)c1C,102
27,COC(=O)C(C)Oc1ccc(Cc2ncc(C(F)(F)F)cc2Cl)cc1 (configuration not stated),85.8
